# HDAC3 inh = inhibitors of human histone deacetylase 3; recombinant HDAC3, fluorogenic peptide/trypsin coupled, fluorescence; inhibition, % at 8.3 µM; actives 0.15% (n = 320,000); AID 2718; in the data active = inhibition above about 26%, passing the limit was not always enough
# GC-A act = GC-A (human) enzyme activation. P16066. HEK293 GC-A cells, cGMP TR-FRET, EC30 ANP; 0% at EC30 ANP, 100% saturating ANP. activation, % at 10 µM. actives 0.14% (n = 370,000). AID 1671463; in the data active = activation above about 40%
# ALR H2O2 inh = human ALR oxidase inhibition via reduced H2O2. P55789. purified ALR, DTT oxidation, H2O2 HRP-luminol luminescence. inhibition, % (no concentration beside the values). actives 3.8% (n = 290,000). AID 485317;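 active = mean replicate inhibition above about 79%, with every replicate also reaching it, limit read from the data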
# Target sequence (P55789 whole entry, looked up): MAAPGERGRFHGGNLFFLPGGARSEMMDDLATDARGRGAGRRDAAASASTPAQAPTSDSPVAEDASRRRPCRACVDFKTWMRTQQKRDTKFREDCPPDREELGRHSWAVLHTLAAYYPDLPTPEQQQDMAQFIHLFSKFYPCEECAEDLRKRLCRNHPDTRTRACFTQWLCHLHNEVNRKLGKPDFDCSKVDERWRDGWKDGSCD
# NPR2 activator = GC-B (human) receptor activation | P20594 | HEK293-GC-B cells, CNP EC30, cGMP TR-FRET; 0% at EC30 CNP, 100% saturating CNP | activation, % at 10 µM | actives 0.11% (n = 370,000) | AID 1920062;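 active = activation at 10 µM reaching about 35% in either raw or pattern-adjusted values, limit read from the data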
# * = called active by the depositor; ? = inconclusive; . = no result given. The full list was thinned out, with hits kept by preference.
SMILES,HDAC3 inh,GC-A act,ALR H2O2 inh,NPR2 activator
Cc1cc2cc3c(cc2nc1SCC(=O)O)CCC3,12,5,98*,-2
Cc1sc2nc(CN3CCOCC3)nc(Cl)c2c1C,2,6,17,-1
CCCn1c2ccccc2c2nnc(SCCN3CCOCC3)nc21,-8,3,96*,8
CCN(CC)CCn1c2c(c(SCC(=O)Nc3cccc4ccccc34)nc1=O)CCCC2,2,-6,96*,4
COc1ccc([C@H]2[C@H](C(=O)C(C)(C)C)N3N=Cc4ccccc4C3C23C(=O)OC(C)(C)OC3=O)cc1 (some centres undefined),-9,-1,95*,4
COCCCn1c(SCC(=O)NCc2ccco2)nc2sc3c(c2c1=O)CCC3,7,3,94*,4
CCCC(=O)N1CCCC1(C)C(=O)Nc1cccc(OC(C)C)c1 (centres undefined),.,-5,.,3
CCNC(=S)NNc1nncc2ccccc12,2,1,99*,1
COc1ccccc1/C=C/C(=O)NCC(=O)N/N=C/c1ccc2c(c1)OCO2,9,-3,88*,1
COC1=C[C@H](C(=O)NC2CCN(Cc3ccccc3)CC2)[C@H](C)[C@@H](c2ccccc2)CC1=O,.,1,.,4
Cc1cc(S(=O)(=O)c2ccc([N+](=O)[O-])cn2)ccc1Br,2,20,-3,37*
COc1ccc(OC)c(N=c2oc3c(OC)cccc3cc2C(=O)NCc2ccco2)c1,2,-6,22,-3
O=C(O)c1cccc(-n2c(/C=C/c3cccc([N+](=O)[O-])c3)nc3ccccc3c2=O)c1,1,-4,12,-7
O=C(CC(=O)Nc1ccccc1[N+](=O)[O-])Nc1ccccc1[N+](=O)[O-],8,-2,-9,-1
N#Cc1ccsc1NC(=O)CN1CCN(c2ccccc2)CC1,1,0,33,1
COc1cc(NS(=O)(=O)c2ccc(NC(=O)NC3CCCCC3)cc2)nc(OC)n1,-4,1,98*,6
CCc1c(C)sc(NC(=O)c2cc(C)no2)c1C#N,4,10,93*,-3
CN/N=C/c1ccc(C#N)cc1,?,0,99*,-1
COc1ccc(-n2c(=S)[nH]c3cc(C(=O)N4CCN(c5ccccc5)CC4)ccc3c2=O)c(OC)c1,5,5,0,1
CC(C)c1ccc(CC(=O)N2CCC2(C)C(=O)NCCC#N)cc1 (centres undefined),.,-2,.,-2
Oc1ccc(O)c(-c2cnns2)c1,1,-2,99*,2
Cc1cccc(-n2c(SCC(=O)O)nc3sc4c(c3c2=O)CCCC4)c1,3,-1,.,45*
CCCC(C(=O)O)n1c(O)c(C=C2N=c3ccccc3=N2)sc1=S (centres undefined),7,-3,89*,-12
Cc1cc(C)nc(SCc2cc(=O)c(OC(=O)c3cc([N+](=O)[O-])ccc3Cl)co2)n1,2,1,94*,-10
c1ccc(N2CCN(c3nc4ccccc4n4cnnc34)CC2)cc1,-4,8,97*,2
SMILES,HDAC3 inh,GC-A act,ALR H2O2 inh,NPR2 activator
Cc1ccc(S(=O)(=O)n2nnc3ccccc32)c(C)c1C,1,0,-1,3
COc1cc(-c2nc3cnccn3c2Nc2ccccc2)ccc1O,6,-4,?,-16
Cc1ccc(C)c(OCC(O)CN2CCCCC2C)c1 (centres undefined),5,0,-1,0
COC(=O)Cc1c(C)nc2nc(NCc3ccc(Cl)cc3)[nH]n2c1=O,1,-1,.,2
COc1cc(C(=O)Nc2ccncc2)cc(OC)c1OC,0,0,-4,1
CCOc1ccc(Cc2n[nH]c(=S)n2Cc2ccccc2)cc1,4,1,95*,7
COc1cc(C2N=C(c3ccccc3)NO2)cc(Br)c1O (centres undefined),1,2,98*,-7
CCN(CC)c1ccc(/C=N/NC(=O)Nc2ccccc2)cc1,10,-6,34,-4
CCc1ccc(NC(=O)c2cnc(SC)nc2C)cc1,5,1,-38,7
COc1ccc(/C=C2\N=C3CCCCCN3C2=O)cc1OC,0,-1,-36,0
Cc1ccc(CSCC(=O)N(C)CC(=O)Nc2ccccc2C(F)(F)F)cc1,10,1,-2,4
CC(C)(C)c1cc(-c2nc(N)nc(N)n2)c(O)c(C(C)(C)C)c1,29*,-1,.,-1
O=C(Nc1ccc(N2CCN(Cc3ccccc3Cl)CC2)cc1)c1cccnc1,.,5,0,6
O=C(O)/C=C\C(=O)Nc1ccccc1C#Cc1ccc(Br)cc1,4,3,98*,-3
Oc1cc2ccccc2cc1-c1n[nH]c(=S)o1,1,1,97*,1
CCOc1cc2[nH]c(=S)n(CC3CCCO3)c(=O)c2cc1OCC (centres undefined),7,7,95*,-7
C[C@@H]1ON(C)[C@H]2C[C@H]3c4cc(-c5ccc(F)cc5)ccc4CCN3C[C@@H]12,.,3,.,3
O=c1cc(-c2ccccc2Cl)oc2c(NS(=O)(=O)c3cc(Cl)cc(Cl)c3O)ccc(O)c12,0,.,97*,.
COC(=O)c1ccc(NC(=O)CSC2=NC(=O)C(c3ccccc3)C(=O)N2)cc1 (centres undefined),0,-2,99*,-4
Brc1cccc(CSc2nnc(-c3ccncc3)o2)c1,5,2,9,0
CCOc1ccc(N)c(SSc2cc(OCC)ccc2N)c1,0,5,7,4
O=C(O)c1ccc(-n2c(/C=C/c3cccc([N+](=O)[O-])c3)nc3ccccc3c2=O)cc1,6,4,90*,-2
c1ccc(Nc2nc(-c3cccs3)cs2)nc1,-4,18,37,-14
CCOC(=O)CC[C@H](NC(=O)Cn1cnc(C(=O)Nc2ccc(C)c(C)c2)n1)C(=O)OCC,.,1,.,-1
O=C(NCCOc1ccccc1F)c1ccc2c(=O)n3c(nc2c1)CCC3,0,2,15,2
